High-throughput results deposited in PubChem BioAssay by National Center for Advancing Translational Sciences (NCATS).
Most compounds without a hit are left out; they make up all but 11% or so of the library.
VDR inh: Inhibitors of the vitamin D receptor (VDR): qHTS | Vitamin D3 receptor (Homo sapiens), P11473 | VDR-SRC2-3 peptide fluorescence polarization, 2 h | 400,000 compounds, 0.93% hits | Potency, µM, inactives show max response, negative = inhibition, usual class: inhibitors | AID 504847, 2011; further: on the % scale 0 is the no-effect control and ±100 the full control effect
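The screen uses fluorescence polarization to detect compounds that interfere with recruitment of the SRC2-3 coactivator peptide to VDR; plates are read after 2 h at room temperature.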
BAZ2B block: qHTS Assay for Inhibitors of BAZ2B; 360,000 compounds, 4.4% hits; Potency, µM (titrated, usually from 114 µM), for the others: at the top dose activity change, negative = inhibition, actives largely listed as inhibitors; AlphaScreen BAZ2B-H3K14Ac peptide displacement; Bromodomain adjacent to zinc finger domain protein 2B (Homo sapiens), Q9UIF8; further: on the % scale 0 is the no-effect control and ±100 the full control effect; nearly all actives have a fitted effect of over 60% in size
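Compounds, titrated to a top concentration of 110 uM, were incubated 30 min at room temperature with preformed BAZ2B/acetyl-K14 H3 peptide complex (50 nM each). Proximity signal was measured by AlphaScreen after 20 min with beads.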
HP1b chromo inh: HTS for Inhibitors of HP1-beta Chromodomain Interactions with Methylated Histone Tails; AlphaScreen HP1-beta / biotin-H3K9me3 peptide binding; Potency, µM (titrated, usually from 114 µM), for the others: top-dose activity change, negative = inhibition, actives largely listed as inhibitors; 390,000 compounds, 0.56% hits; Chromobox protein homolog 1 (Homo sapiens), P83916; further: nearly all actives have a fitted effect of over 70% in size
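Compound inhibition of the preformed complex between 50 nM HP1-beta and 50 nM biotinylated H3K9me3 peptide was read by AlphaScreen. Buffer was PBS pH 7.4 with 0.01% Tween-20. Incubations ran 30 min at room temperature, with 10 ug/mL donor/acceptor beads.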
G9a block: qHTS Assay for Inhibitors of Histone Lysine Methyltransferase G9a | Histone-lysine N-methyltransferase EHMT2 (Homo sapiens), Q96KQ7 | G9a H3K9 monomethylation, AlphaScreen, 2 h | Potency, µM (titrated, usually from 102 µM), for inactives: at the top dose activity, negative = inhibition, actives largely listed as inhibitors | 350,000 compounds, 8.8% hits | AID 504332, 2011; further: on the % scale 0 is the no-effect control and ±100 the full control effect; nearly all actives have a fitted effect of over 75% in size
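G9a (20 nM) preincubated 15 min RT with compounds, then 500 nM biotinylated H3K9 peptide and 20 uM SAM added; 2 h RT reaction. Monomethyl-H3K9 product detected by AlphaScreen with anti-H3K9me1 antibody, streptavidin donor and anti-rabbit IgG acceptor beads.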
PLK1 PBD block: qHTS for Inhibitors of PLK1-PDB (polo-like kinase 1 - polo-box domain): Primary Screen; Serine/threonine-protein kinase PLK1 (Homo sapiens), P53350; Plk1 PBD binding of FITC phosphopeptide, fluorescence polarization; Potency, µM, for inactives: max response, negative = inhibition, usual class: inhibitors; 360,000 compounds, 2.8% hits; AID 720504, 2013; further: series mostly up to about 57 µM; on the % scale 0 is the no-effect control and ±100 the full control effect; nearly all actives have a fitted effect of over 65% in size
JMJD2A Tudor inh: qHTS Assay for Inhibitors of JMJD2A-Tudor Domain; Lysine-specific demethylase 4A (Homo sapiens), O75164; AlphaScreen JMJD2A-Tudor / H3K4me3 peptide binding; Potency, µM (titrated, usually from 114 µM), for the others: at the top dose activity change, negative = inhibition, actives largely listed as inhibitors; 390,000 compounds, 4.4% hits; further: on the % scale 0 is the no-effect control and ±100 the full control effect; nearly all actives have a fitted effect of over 50% in size
The depositor's hits bear a star; ? = inconclusive; . = no result shown; [ ] = dose if it differs, or a comment. The call rests on the fitted dose curve; in most records, active means well fitted curve in the direction sought with a large enough effect; inconclusive means small, poorly fitted or top-dose-only effect, or another doubt; inactive means no such curve, though single readings can be large; an effect the other way counts as inactive or inconclusive. Potency means the concentration at half of the fitted maximal effect.

SMILES	VDR inh	BAZ2B block	HP1b chromo inh	G9a block	PLK1 PBD block	JMJD2A Tudor inh
Clc1nc(Oc2ccccc2)nc(-c2cn(-c3ccccc3)c3ccccc23)n1	-4.7%	?	29.7%	39.8µM*	-15.1%	?
CCSc1ccc2nnc(-c3cccc(F)c3)n2n1	6.3%	11.5%	-36.8%	3.98µM*	?	79.4µM*
O=C(CC(c1ccccc1)c1ccco1)Nc1nccs1 (stereo not given)	-16.4%	?	5.5%	50.1µM*	-5.2%	-24.1%
Nc1ccccc1S(=O)(=O)Nc1cccc2cccnc12	-5.6%	.	.	.	.	56.2µM*
Cc1ccc(S(=O)(=O)N2C3CCCCC3O[C@H]2CC(=O)c2ccccc2)cc1 (stereo not given in full)	.	.	.	.	-12.6%	.
Cc1ccc(CNC(=O)c2ccc3c(=O)[nH]c4c(C(=O)NCC5CCCO5)sc(=S)n4c3c2)cc1 (stereo not given)	-16.3%	35.5µM*	-38.4%	?	?	?
S=c1[nH]nc(-c2ccco2)n1-c1ccc(Br)cc1	-22.0%	.	?	.	-16.4%	25.1µM*
CC(C)(C)NC(=O)C(c1ccncc1)N(C(=O)Cn1nnc(-c2ccc(F)cc2)n1)c1ccccc1 (stereo not given)	?	?	-3.6%	22.4µM*	26.7µM*	?
Cc1cc(N2CCN(C(=O)c3ccco3)CC2)c2ccccc2n1	-8.2%	-13.9%	32.8%	?	-25.1%	-13.7%
COc1ccc(Nc2nnc(SCC(=O)c3cc(C)n(CC4CCCO4)c3C)s2)cc1 (stereo not given)	14.0%	?	9.4%	?	-10.0%	-30.3%
C=CCNC(=S)NNC(=O)COc1ccc(Cl)cc1Cl	-12.2%	10.5%	1.0%	10µM*	-15.1%	?
O=C1C(=C2CCCCC2)SC(=S)N1Cc1ccco1	?	?	-23.2%	35.5µM*	21.2µM*	56.2µM*
CC(=O)N1c2ccccc2C(=O)C1N1CCN(c2cc(Cl)ccc2C)CC1 (stereo not given)	16.9%	?	54.7%	7.94µM*	.	-28.6%
Cc1ccc(C)c(NS(=O)(=O)c2ccc(OCC(=O)NCC3CCCO3)cc2)c1 (stereo not given)	4.0%	-11.9%	26.2%	-9.9%	-19.5%	0.7%
N#Cc1cccc(-c2nccc(-n3ccnc3)n2)c1	50.1µM*	.	.	?	.	.
Cc1noc(NS(=O)(=O)c2ccc(NC(=O)CC34CC5CC(CC(Br)(C5)C3)C4)cc2)c1C	-13.2%	-38.5%	39.1%	70.8µM*	?	-18.3%[57.1 µM]
CCCCc1c(-c2ccccc2OC)ncn1CCc1ccccc1Cl	.	.	.	.	-19.9%	.
O=c1cc(CN2CCN(c3cccc(C(F)(F)F)c3)CC2)nc2sccn12	-4.1%	-17.0%	49.3%	?	-22.3%	-25.7%
NC(CS)C(=O)O (stereo not given)	44.7µM*	.	.	15.8µM*	.	.
CC(NC(=O)C1CCN(S(=O)(=O)c2cnc[nH]2)CC1)c1ccccc1 (stereo not given)	-12.7%	0.4%	14.8%	18.0%	-0.2%	-9.6%
CCOC(=O)c1c(-c2ccccc2)csc1NC(=O)/C(C#N)=C/c1ccc(O)c(OC)c1	-11.8%	?	?	39.8µM*	25.5%	-31.8%
O=C(O)CSCc1cnn(-c2ccccc2)c1-n1cccc1	-2.0%	?	62.3%	-42.1%[59 µM]	-13.3%	-11.4%
Cc1ccc(/C=C2\S/C(=N/S(=O)(=O)c3cccs3)NC2=O)cc1	-24.8%	-25.8%	6.6%	-8.5%[59 µM]	18.9µM*	-12.9%
COc1ccc2c(=O)c3c(=O)n(Cc4ccco4)c(-c4ccccc4)nc3oc2c1	1.9%	-13.0%	6.0%	?	-11.8%	-27.4%
CC(=O)Nc1c(C(=O)N2CCOCC2)cnn1-c1ccc(C)c(C)c1	8.4%	-2.1%	62.8%	34.6%[12.7 µM]	-6.7%	-11.9%
SMILES	VDR inh	BAZ2B block	HP1b chromo inh	G9a block	PLK1 PBD block	JMJD2A Tudor inh
CCOCCCNc1nc2c(C)cccn2c(=O)c1/C=C1\SC(=S)N(CC(C)C)C1=O	-7.6%	-17.8%	9.8%	-25.3%[59 µM]	23.8%	-10.6%
Cc1cc(-c2n[nH]c(=S)n2/N=C/c2ccccc2[N+](=O)[O-])n[nH]1	-13.3%	?	?	0.398µM*	-17.9%	3.55µM*
Cc1nn(CCc2n[nH]c(=S)n2C)c(C)c1Br	4.6%	-1.9%	21.4%	?	-11.7%	7.08µM*
COc1ccc(OC)c(CNC(=O)C2CCCCN2S(=O)(=O)c2ccc(F)cc2)c1 (stereo not given)	5.3%	-5.6%	-8.4%	-2.5%[59 µM]	.	-27.3%
Oc1[nH]c2ccccc2c1N=NC(=S)N1CCOCC1	-25.1%	22.4µM*	-19.1%	31.6µM*	?	7.08µM*
Cn1cc(CNC(=O)CC2C(=O)NCCN2CC(C)(C)C)cn1 (stereo not given)	3.1%	2.0%	9.6%	50.1µM*	-13.5%	-4.2%
Cc1cn2c(=O)cc(COC(=O)c3ccc(NC(=O)COc4ccc(C)c(C)c4)cc3)nc2s1	15.0%	-13.2%	21.7%	0.2%[12.7 µM]	.	12.3%
CC(C)(C)C(=O)Nc1nnc(SCC(=O)NCc2ccco2)s1	-9.4%	-0.6%	5.9%	-10.8%[59 µM]	-13.6%	-11.9%
Nc1c(C(=O)Nc2ccc(OC(F)(F)F)cc2)sc2nc(-c3ccncc3)ccc12	-14.3%	0.7%	49.4%	?	.	-1.0%
COC(=O)c1ccc(N(C(=O)CNC(=O)c2ccco2)C(C(=O)NC2CCCC2)c2ccco2)cc1 (stereo not given)	-16.1%	-0.5%	-17.9%	-11.4%[59 µM]	26.7µM*	-10.7%[11.4 µM]
CCN1CCN(Cc2c(O)ccc3oc(C)c(C(=O)Nc4cccc(Cl)c4C)c23)CC1	7.0%	-4.8%	2.5%	-26.8%[59 µM]	.	-18.1%
CC(C)(C)C(=O)Nc1nc2c(s1)CN(Cc1ccccc1)CC2	7.1%	-32.6%	5.3%	17.8µM*	-14.6%	-17.3%[11.4 µM]
CC(C)(C)NC(=S)NC(=O)C12CC3CCC(CC(C3)C1)C2	8.6%	-38.4%	-15.2%	-8.6%[59 µM]	-3.3%	89.1µM*
CC(C)OC(=O)c1c(NS(=O)(=O)c2ccccc2)sc2c1CCCC2	?	5.4%	-15.0%	-5.1%[59 µM]	2.67µM*	?
Fc1ccccc1COc1cccc(/C=N/n2cnnc2)c1	-9.9%	.	12.1%	-7.4%[59 µM]	-6.8%	-14.8%
O=C(Oc1cccc(C(=S)N2CCOCC2)c1)c1cccc([N+](=O)[O-])c1	-5.3%	-37.7%	-19.1%	44.7µM*	-24.9%	-31.9%
